Structures are written as SMILES. In all, about 24,000 compounds went through this assay and about 150 (0.62%) were called active.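 The calls were made as follows: active = fluorescence ratio above 2.44, which is 1 plus 3 SD of all ratios; inconclusive = signal too bright to measure linearly, ratio around 10 or more; inactive = fluorescence ratio below 2.44.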 For the sample, actives were picked, then their nearest neighbours and some compounds at random.

The assay can be described thus: compound autofluorescence on Jurkat cells, primary screen, artefact control for VLA-4 allosteric ligand project, cell-based, flow cytometry (AID 576).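 Also: green fluorescence of cells measured with 488 nm excitation and 530 nm emission; tested at 10 µM compound in the well.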 To be noted: hits give high values, 1 = vehicle-only cell background. In general terms: A flow cytometer gives signals particle by particle.
Regarding `O=C(c1cnn2ccccc12)N1CCc2ccccc21`, the fluorescence ratio is 0.92 (inactive).

As to `COc1ccccc1NC1=NC2(CCCC2)N=C(N)N1`, the fluorescence ratio is 1.04 (inactive).

For `CCCCc1nc2c(=O)[nH]c3ccccc3c2o1`, the fluorescence ratio is 1.21 (inactive).

`CCOC(=O)C1CCN(C(=O)Cc2c(C(=O)O)[nH]c3ccccc23)CC1`: the fluorescence ratio is 1.09 (inactive).

Turning to `COc1cccc(Nc2nnc(SCC(=O)N3CC(C)OC(C)C3)s2)c1` (centres undefined), the fluorescence ratio is 1.02 (inactive).

With `COc1cc2c(cc1OC)C(c1ccc(C)o1)CC(=O)N2` (centres undefined), the fluorescence ratio was 1 (inactive).

As for `CCN1CCN(c2ncnc3c2oc2nc(C)c4c(c23)CC(C)(C)OC4)CC1`, the fluorescence ratio is 0.92 (inactive).

Consider `CCn1ncc(C2=NOC(C(=O)N3CCN(c4ccccc4)CC3)C2)c1C` (centres undefined), for which the fluorescence ratio is 1.1 (inactive).

`O=C(O)C1CCN(S(=O)(=O)N2CCOCC2)CC1`: the fluorescence ratio is 1 (inactive).

In the case of `Cn1cccc1C1(C(F)(F)F)NCCNC1=O` (centres undefined), the fluorescence ratio is 1.07 (inactive).

For the compound `Cc1ccccc1CSc1nnc(Cn2c(=O)sc3ccccc32)n1C`, the fluorescence ratio was 0.88 (inactive).

For `CCCNC(=O)C1CC(=O)N(c2ccc(OCC(=O)Nc3cccc(C)c3C)cc2)C1` (centres undefined), the fluorescence ratio is 1.03 (inactive).

`COCc1[nH]nc2c1C(C1C=CCCC1)C(C#N)=C(N)O2` (centres undefined): the fluorescence ratio is 1.09 (inactive).

Take `COc1ccc(CCN(Cc2cc3cccc(C)c3[nH]c2=O)C(=O)N2CCCC2)cc1OC`: the fluorescence ratio is 1.08 (inactive).

Consider `c1cnn(-c2cc(N3CCOCC3)ncn2)c1`, for which the fluorescence ratio was 1.1 (inactive).

As to `COCCOC(=O)C1=C(C)N=c2s/c(=C\c3cccs3)c(=O)n2C1c1cccs1` (centres undefined), the fluorescence ratio is 1.11 (inactive).

Consider `CC1=C(C)CC2C(=O)N(c3cccc4ccccc34)C(=O)C2C1` (centres undefined), for which the fluorescence ratio was 1.06 (inactive).

With `CCOC(=O)N1CCN(CC(=O)c2ccc3c(c2)CCN3)CC1`, the fluorescence ratio is 0.99 (inactive).

Take `CCOC(=O)c1ccc(CS(=O)c2ccc(Cl)cc2)o1` (centres undefined): the fluorescence ratio is 1.08 (inactive).

In the case of `CCN(CC(=O)Nc1ccc2c(c1)OCCO2)Cc1cc(=O)oc2cc(C)c(C)cc12`, the fluorescence ratio was 1.06 (inactive).

Turning to `C=C1c2cc(CC)ccc2NC(=O)N1c1ccc(C)cc1`, the fluorescence ratio is 1.01 (inactive).

Regarding `COc1ccc(C2C(C(=O)N3CCN(c4ccc(OC)cc4)CC3)c3ccccc3C(=O)N2C)cc1` (centres undefined), the fluorescence ratio was 1.1 (inactive).

In the case of `Nc1nonc1-c1nc2ccccc2n1CCC(=O)O`, the fluorescence ratio was 1.57 (inactive).

For the compound `Cc1nc(N2CCN(c3ncccn3)CC2)c2oc3ccccc3c2n1`, the fluorescence ratio was 1.15 (inactive).

Consider `CCOC(=O)C1CCCN(C(=O)C2CCN(c3nnc(-n4cccc4)s3)CC2)C1` (centres undefined), for which the fluorescence ratio is 1.06 (inactive).

Turning to `CSc1ccc(S(=O)(=O)Nc2cccc(F)c2)cc1`, the fluorescence ratio was 0.98 (inactive).

With `CC(=O)Nc1ccc(S(=O)(=O)Nc2nc3n(n2)C(c2ccccc2)CC(=O)N3)cc1` (centres undefined), the fluorescence ratio was 1.06 (inactive).

Take `CC(Sc1sc(=S)sc1SC(C)C(=O)O)C(=O)O` (centres undefined): the fluorescence ratio was 0.93 (inactive).

For `CCOc1ccc(Cn2nnc(C(=O)NCc3ccccc3)c2N)cc1`, the fluorescence ratio was 1.02 (inactive).

Take `CC(c1cccnc1)N(CCN(C)C)C(=O)Nc1ccc(Cl)c(Cl)c1` (centres undefined): the fluorescence ratio was 1.09 (inactive).

As to `CCCCC(=O)N(c1ccc(OC)cc1)C1C=CS(=O)(=O)C1` (centres undefined), the fluorescence ratio is 1.03 (inactive).

Take `O=C(CN1CCN(c2ccc(F)cc2)CC1)Nc1cccc(C(F)(F)F)c1`: the fluorescence ratio was 0.96 (inactive).

Consider `CCOc1ccc(N(CC(=O)NCc2ccc(OC)cc2)S(=O)(=O)c2c(C)noc2C)cc1`, for which the fluorescence ratio was 0.82 (inactive).

Turning to `CC(=O)Nc1ccc(NS(=O)(=O)c2cc(C)sc2C)cc1`, the fluorescence ratio was 2.14 (inactive).

Take `CC(=O)c1c(C)[nH]c(C(=O)NCCCN2CCCC2)c1C`: the fluorescence ratio was 0.97 (inactive).

Consider `O=c1[nH][nH]c(=O)c2cc(N3CCCC3)ccc12`, for which the fluorescence ratio was 1.01 (inactive).

Regarding `O=C(CN1CCOc2ccccc21)N1CCC(Cc2ccccc2)CC1`, the fluorescence ratio was 1.07 (inactive).

On to `CC(C)C[C@H](NC(=O)[C@@H]1O[C@H]1C(=O)O)C(=O)NCCCCN=C(N)N`, for which the fluorescence ratio was 0.97 (inactive).

As for `N#CCCn1ncc2ccccc21`, the fluorescence ratio is 0.9 (inactive).

For the compound `COc1cccc(NC(=O)C2CCCN2C(=O)OCc2ccccc2)c1` (centres undefined), the fluorescence ratio was 1.04 (inactive).

`CCC(=O)N1CCc2cc(S(=O)(=O)NC(C(=O)N3CCc4ccccc4C3)C(C)C)ccc21` (centres undefined): the fluorescence ratio is 0.97 (inactive).

As for `CCOc1nc(OCC)nc(-n2cc(-c3ccccc3)nn2)n1`, the fluorescence ratio is 1.08 (inactive).

Consider `Cc1occc1C(=O)Nc1nnc(C2CCCCC2)s1`, for which the fluorescence ratio is 0.94 (inactive).

Turning to `CCS(=O)(=O)N1CCCC(C(=O)NCc2ccc(C)cc2)C1` (centres undefined), the fluorescence ratio was 0.99 (inactive).

Regarding `CN1CCCc2cc(C#N)c(=O)[nH]c21`, the fluorescence ratio is 1 (inactive).

Take `Cc1noc(C)c1CSc1nc2cc(S(=O)(=O)N3CCOCC3)ccc2o1`: the fluorescence ratio was 1.05 (inactive).

Take `COCCCNC(=O)CCc1nc2cccnc2n1Cc1ccc(OC)cc1`: the fluorescence ratio is 1.04 (inactive).

As for `COc1cc(-n2c(C)nc3cc(C(=O)NCc4ccco4)ccc32)cc(OC)c1OC`, the fluorescence ratio is 1.05 (inactive).

As for `O=C(O)CC(c1ccccc1)n1cnnn1` (centres undefined), the fluorescence ratio was 0.92 (inactive).

Turning to `Cc1ccc(-n2nc3c(c2NC(=O)c2ccc4c(c2)OCO4)CSC3)c(C)c1`, the fluorescence ratio was 0.97 (inactive).

As for `CCOC(=O)c1cnc(-n2nc(C)cc2C)nc1Nc1cccc(C(C)=O)c1`, the fluorescence ratio is 1.06 (inactive).

For `COc1ccc(C2/C(=C(/O)c3ccccc3)C(=O)C(=O)N2c2ncccn2)cc1OC` (centres undefined), the fluorescence ratio is 0.98 (inactive).

Take `COc1ccc(CCNS(=O)(=O)c2ccc(C(=O)NCc3ccco3)cc2)cc1OC`: the fluorescence ratio is 1.03 (inactive).

`CCOc1ccc(N(CC(=O)OC)S(=O)(=O)c2c(C)noc2C)cc1`: the fluorescence ratio was 1.04 (inactive).

As to `Cc1ccc2cccc(O)c2[n+]1[O-]`, the fluorescence ratio is 1.03 (inactive).

Turning to `O=C(Cn1nc(Cc2cccnc2)c2ccccc2c1=O)NCC1CCCO1` (centres undefined), the fluorescence ratio was 1.02 (inactive).

Regarding `COC(=O)C1=C(C)OC(N)=C(C#N)C1c1cc(OC)ccc1OC` (centres undefined), the fluorescence ratio is 1.05 (inactive).

As to `CCN1C(=O)/C(=C2/Sc3ccccc3N2CCCS(=O)(=O)O)SC1=S`, the fluorescence ratio is 1 (inactive).

For `CCOC(=O)C1CCCN(C(=O)c2sc3nc(C)nc(N4CCOCC4)c3c2C)C1` (centres undefined), the fluorescence ratio is 1.03 (inactive).

In the case of `Cc1cc(NC(=O)CN2CCC(O)(c3cccc(F)c3)CC2)no1`, the fluorescence ratio was 1.02 (inactive).

As to `CCOC(=O)C1CCN(C(=O)C2CCN(S(=O)(=O)N3CCCC3)CC2)CC1`, the fluorescence ratio is 0.96 (inactive).

`Cc1c(C(=O)Nc2ccccc2Cl)oc2ccc(S(=O)(=O)N3CCC4(CC3)OCCO4)cc12`: the fluorescence ratio is 0.97 (inactive).

For the compound `Cc1nc(SCC(=O)Nc2cc(C)on2)c2c3c(sc2n1)CCCC3`, the fluorescence ratio is 1.28 (inactive).

Consider `CC(=O)Nc1nonc1-c1nc2ccccc2n1Cc1ccccn1`, for which the fluorescence ratio was 1.24 (inactive).

As to `O=C(NCc1ccco1)c1cccn2c(=O)c3cc(Br)ccc3nc12`, the fluorescence ratio is 1 (inactive).

Consider `O=C(CC1N=C2c3ccccc3N=C(SCc3ccccc3Cl)N2C1=O)NCc1ccco1` (centres undefined), for which the fluorescence ratio is 1.18 (inactive).

Take `Cc1ccc(-c2cc(C(F)(F)F)n3nc(C(=O)N4CCCC4)cc3n2)cc1`: the fluorescence ratio was 1.02 (inactive).

`CC(C)C(=O)Nc1c(C(=O)c2ccc(F)cc2)oc2ccccc12`: the fluorescence ratio was 0.99 (inactive).

`Cn1c(=O)[nH]c(=O)c2c1nc(CN(Cc1ccccc1)Cc1ccccc1)n2CCN1CCOCC1`: the fluorescence ratio is 1.16 (inactive).

As for `COc1ccc(OC)c(C(=O)c2ccc(C(=O)O)cc2)c1`, the fluorescence ratio was 0.99 (inactive).

On to `Cn1c(=O)n(C)c2cc(CNc3ccc(N4CCOCC4)c(C(=O)O)c3)ccc21`, for which the fluorescence ratio is 0.99 (inactive).

As to `COc1cccc(-c2nc3n(n2)C(c2ccccc2Cl)C(C(N)=O)=C(C)N3)c1` (centres undefined), the fluorescence ratio is 1.01 (inactive).

`Cc1ccc2c(c1)N(CCCC(=O)NCc1cccnc1)C(=O)CO2`: the fluorescence ratio is 1.05 (inactive).

As to `O=C(NCc1ccc2c(c1)OCO2)c1cc2c(s1)CS(=O)(=O)C2`, the fluorescence ratio is 1.08 (inactive).

For the compound `Cc1oc(C)c(C(=O)NCCCC(=O)O)c1C(=O)NCCCC(=O)O`, the fluorescence ratio was 1.08 (inactive).

As to `CCOC(=O)C1CCN(C(=O)CC2C(=O)N(Cc3ccccc3)C(C)c3nc4ccccc4n32)CC1` (centres undefined), the fluorescence ratio is 1.02 (inactive).

As to `CCn1cc(C(=O)NC2CCCCCC2)c(=O)c2cc(S(=O)(=O)N3CCCCC3)ccc21`, the fluorescence ratio is 1.18 (inactive).

For `CCOC(=O)N1CCC(O)(c2cc(C)c(C)cc2C)CC1`, the fluorescence ratio is 0.98 (inactive).

Take `CCn1c(SCC(=O)Nc2ccccc2F)nc2c(c1=O)SC(C)C2` (centres undefined): the fluorescence ratio was 0.98 (inactive).

For `CCC(=O)N1c2ccc(S(=O)(=O)CCC(=O)N3CCN(c4ccccc4)CC3)cc2CC1C` (centres undefined), the fluorescence ratio was 1.09 (inactive).

Take `COCCn1c(=O)[nH]c2cc(C(=O)NCc3cccnc3)ccc2c1=O`: the fluorescence ratio is 1.03 (inactive).

In the case of `O=C(Cn1cc2c(n1)CCCCC2)NCCN1CCOCC1`, the fluorescence ratio is 0.97 (inactive).

Consider `Fc1ccc2nc(Nc3nc4c(s3)CCCC4)sc2c1`, for which the fluorescence ratio is 4.43 (active).

`N#Cc1ccc(COC(=O)Cn2nnc(-c3ccccc3)n2)cc1`: the fluorescence ratio was 1.04 (inactive).

On to `CCCOc1ccc(-c2nc(N)n[nH]2)cc1`, for which the fluorescence ratio is 1.01 (inactive).

As for `CCCCn1c(CN2CCN(CCO)CC2)nc2ccccc21`, the fluorescence ratio is 1.04 (inactive).

Regarding `Cc1ccc(NC(=O)CCNS(=O)(=O)c2ccc3c(c2)oc(=O)n3C)cc1C`, the fluorescence ratio is 1.08 (inactive).

Turning to `CCC1=C/C(=C\c2ccc3c(c2)OCO3)C(=O)S1`, the fluorescence ratio was 1.11 (inactive).

Turning to `COc1ccccc1N1CCN(Cc2nnnn2CCc2ccccc2)CC1`, the fluorescence ratio was 0.99 (inactive).

Turning to `COC(=O)C1=C(C)Nc2ncnn2C1c1ccco1` (centres undefined), the fluorescence ratio was 1.02 (inactive).

Regarding `O=C(NCCN1C(=O)C2C3C=CC(C3)C2C1=O)Nc1ccccn1` (centres undefined), the fluorescence ratio is 0.86 (inactive).

Consider `CC(C)NC(=O)CCCn1c(=S)[nH]c2cc3c(cc2c1=O)OCO3`, for which the fluorescence ratio was 1.14 (inactive).

Turning to `C=CCNC(=O)CSc1nc2sc(C)c(C)c2c(=O)[nH]1`, the fluorescence ratio was 1.07 (inactive).

Regarding `CCc1ccc(NC(=O)CSc2nc3ccccc3c(=O)n2CCN2CCOCC2)cc1`, the fluorescence ratio was 1.15 (inactive).

As to `CCC(C)NC(=O)C1CCC(=O)N1Cc1ccc(C)cc1` (centres undefined), the fluorescence ratio is 0.99 (inactive).

In the case of `CCOC(=O)N1CCC(NC(=O)COc2cc(=O)n(C)c3ccccc23)CC1`, the fluorescence ratio was 0.98 (inactive).

Regarding `O=C(NCc1ccco1)C1CCCN(S(=O)(=O)c2cccc3nonc23)C1` (centres undefined), the fluorescence ratio was 1.11 (inactive).

As for `Cc1ccc(S(=O)(=O)NCc2cn3ccsc3n2)c(C)c1`, the fluorescence ratio was 1.07 (inactive).

On to `O=C(CN1CCOCC1)Nc1c2c(nc3c1CCC3)CCC2`, for which the fluorescence ratio was 0.96 (inactive).

Values taken from PubChem BioAssay AID576 (NMMLSC, 2007).
